# About 410 targets per protein were measured; listed, in parts, are those with the strongest signals and a random draw of the rest.
# Experiments:
# Test in all cases: glycan array binding signal (z-score within array); higher = stronger binding
# Details in all cases: glycan notation: IUPAC condensed, linker removed; mutation: E227G
# Gal6S(b1-4)Glc6S = target: Gal6S(b1-4)Glc6S
# Procedure, shortened: (§1)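 Negative Z-scores can be read as non-binding. The Z-score is calculated within each array and then averaged across arrays of one protein sequence at different concentrations or buffers and across linkers. Arrays, 3228 in all, were curated from the Consortium for Functional Glycomics database and kept only where the protein sequence was available.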
# Gal6S(b1-4)GlcNAc6S = target: Gal6S(b1-4)GlcNAc6S
# Procedure, shortened: as §1
# [1] = target: GalNAc(b1-4)GlcNAc(b1-2)Man(a1-3)[GalNAc(b1-4)GlcNAc(b1-2)Man(a1-6)]Man(b1-4)GlcNAc(b1-4)GlcNAc
# Procedure, shortened: as §1
# GalNAc(b1-6)GalNAc = target: GalNAc(b1-6)GalNAc
# Procedure, shortened: as §1
# [2] = target: GalNAc3S(b1-4)[Fuc(a1-3)]GlcNAc
# Procedure, shortened: as §1
# Glc(a1-4)Glc = target: Glc(a1-4)Glc
# Procedure, shortened: as §1
# GlcA(b1-3)Gal = target: GlcA(b1-3)Gal
# Procedure, shortened: as §1
# [3] = target: GlcNAc(b1-2)Man(a1-3)[GlcNAc(b1-4)][GlcNAc(b1-2)Man(a1-6)]Man(b1-4)GlcNAc(b1-4)[Fuc(a1-6)]GlcNAc
# Procedure, shortened: as §1
# GlcNAc(b1-3)Gal(b1-4)Glc = target: GlcNAc(b1-3)Gal(b1-4)Glc
# Procedure, shortened: as §1
# [4] = target: GlcNAc(b1-3)Gal(b1-4)GlcNAc(b1-3)Gal(b1-4)GlcNAc(b1-2)Man(a1-3)[GlcNAc(b1-3)Gal(b1-4)GlcNAc(b1-3)Gal(b1-4)GlcNAc(b1-2)Man(a1-6)]Man(b1-4)GlcNAc(b1-4)[Fuc(a1-6)]GlcNAc
# Procedure, shortened: as §1
# [5] = target: GlcNAc(b1-3)Gal(b1-4)GlcNAc(b1-3)GalNAc
# Procedure, shortened: as §1
# [6] = target: GlcNAc(b1-3)Gal(b1-4)GlcNAc(b1-6)[GlcNAc(b1-3)]Gal(b1-4)GlcNAc
# Procedure, shortened: as §1
# [7] = target: GlcNAc(b1-4)Gal(b1-4)GlcNAc
# Procedure, shortened: as §1
# [8] = target: GlcNAc(b1-4)GlcNAc(b1-4)GlcNAc
# Procedure, shortened: as §1
# [9] = target: GlcNAc(b1-4)GlcNAc(b1-4)GlcNAc(b1-4)GlcNAc(b1-4)GlcNAc
# Procedure, shortened: as §1
# GlcNAc(b1-6)GalNAc = target: GlcNAc(b1-6)GalNAc
# Procedure, shortened: as §1
# [10] = target: Kdn(a2-3)Gal(b1-4)[Fuc(a1-3)]GlcNAc
# Procedure, shortened: as §1
# [11] = target: Man(a1-2)Man(a1-3)[Man(a1-2)Man(a1-6)]Man
# Procedure, shortened: as §1
# [12] = target: Man(a1-2)Man(a1-3)[Man(a1-6)]Man(a1-6)[Man(a1-2)Man(a1-3)]Man(b1-4)GlcNAc(b1-4)GlcNAc
# Procedure, shortened: as §1
# Man(a1-3)[Man(a1-6)]Man = target: Man(a1-3)[Man(a1-6)]Man
# Procedure, shortened: as §1
# [13] = target: Man(a1-3)[Man(a1-6)]Man(a1-6)[Man(a1-3)]Man
# Procedure, shortened: as §1
# Neu5Ac(a2-3)Gal = target: Neu5Ac(a2-3)Gal
# Procedure, shortened: as §1
# [14] = target: Neu5Ac(a2-3)Gal(b1-3)GlcNAc(b1-2)Man(a1-3)[Neu5Ac(a2-3)Gal(b1-3)GlcNAc(b1-2)Man(a1-6)]Man(b1-4)GlcNAc(b1-4)GlcNAc
# Procedure, shortened: as §1
# [15] = target: Neu5Ac(a2-3)Gal(b1-3)GlcNAc(b1-3)Gal(b1-4)GlcNAc
# Procedure, shortened: as §1
# [16] = target: Neu5Ac(a2-3)Gal(b1-4)GlcNAc
# Procedure, shortened: as §1
# [17] = target: Neu5Ac(a2-3)Gal(b1-4)GlcNAc(b1-2)Man(a1-3)[Neu5Ac(a2-3)Gal(b1-4)GlcNAc(b1-2)Man(a1-6)]Man(b1-4)GlcNAc(b1-4)GlcNAc
# Procedure, shortened: as §1
# [18] = target: Neu5Ac(a2-3)Gal(b1-4)GlcNAc(b1-3)Gal(b1-4)GlcNAc(b1-2)Man(a1-3)[Neu5Ac(a2-3)Gal(b1-4)GlcNAc(b1-3)Gal(b1-4)GlcNAc(b1-2)Man(a1-6)]Man(b1-4)GlcNAc(b1-4)GlcNAc
# Procedure, shortened: as §1
# [19] = target: Neu5Ac(a2-3)Gal(b1-4)[Fuc(a1-3)]GlcNAc(b1-3)Gal(b1-4)GlcNAc
# Procedure, shortened: as §1
# [20] = target: Neu5Ac(a2-3)Gal(b1-4)[Fuc(a1-3)]GlcNAc(b1-6)[Gal(b1-3)]GalNAc
# Procedure, shortened: as §1
# [21] = target: Neu5Ac(a2-3)[GalNAc(b1-4)]Gal(b1-4)GlcNAc
# Procedure, shortened: as §1
# [22] = target: Neu5Ac(a2-6)Gal(b1-4)GlcNAc(b1-2)Man(a1-3)[Gal(b1-4)GlcNAc(b1-2)Man(a1-6)]Man(b1-4)GlcNAc(b1-4)GlcNAc
# Procedure, shortened: as §1
# [23] = target: Neu5Ac(a2-6)Gal(b1-4)GlcNAc(b1-2)[Neu5Ac(a2-6)Gal(b1-4)GlcNAc(b1-4)]Man(a1-3)[GlcNAc(b1-4)][Neu5Ac(a2-6)Gal(b1-4)GlcNAc(b1-4)Man(a1-6)]Man(b1-4)GlcNAc(b1-4)GlcNAc
# Procedure, shortened: as §1
# Neu5Ac(a2-8)Neu5Ac = target: Neu5Ac(a2-8)Neu5Ac
# Procedure, shortened: as §1
# [24] = target: Neu5Ac(a2-8)Neu5Ac(a2-3)[Gal(b1-3)GalNAc(b1-4)]Gal(b1-4)Glc
# Procedure, shortened: as §1
# [25] = target: Neu5Ac(a2-8)Neu5Ac(a2-8)Neu5Ac
# Procedure, shortened: as §1
# [26] = target: Neu5Ac9Ac(a2-3)Gal(b1-3)GlcNAc
# Procedure, shortened: as §1
# [27] = target: Neu5Gc(a2-6)Gal(b1-4)GlcNAc
# Procedure, shortened: as §1
# [28] = target: Neu5Gc(a2-8)Neu5Ac(a2-3)Gal(b1-4)GlcNAc
# Procedure, shortened: as §1
binder,measurement,setting,value
"Epa1-NP-mutant-E227G (Candida glabrata), Q6VBJ0 (protein) MILNPALFLNKCVCIYTTLILLLLTNGGYATSSNDISLASKDPTTFPLGCSPDITTPKKGLSMELYSYDFRKKGSYPCWDAAYLDPNYPRTGYKSHRLLAKVDGVTGNINFYYHATKGCTPQLGHLPASYNYPKPLTMTNFTMLLYGYFRPKVTGFHTFTISADDLLFVNFGAGNAFDCCRRDSSADHFGNYQAYAIWGSKTAKDELTVHLDAGVYYPIRLFYNNRGYDGALSFTFKTESNENTVSDFSEYFFSLDDTEEGCPGLISYDSSCASVKTSKIIGIDYHTETPNENLVPITKTIYHLGIPCTGTTTTPLCGSGFYDPLANKCVTINTSSTSSVTKTTSHTTSKEVSFHSSISSQKTLIPKSIPSPYGPIKSQSIPTEMETSSEISSSEYAFSDVISTPSHSPYTKKHSSLNSSSYTSTVIHSLTSYSISQGIFSTSLSEQNITSKSSTDKFSTATSMSNNITQSSIIISQFSTNNENYTTTSMHTSSDKISTETLNNSISTTTSILFSNSSTILKNNTTIISSDKDTHYHPVNPTIVCSTNKTEIICASITQPSISNSNNHWSSSVLKFNSTTVRSTLPSSAGSNETSINVPFSSSTESNTSTSSTSTSNSKMVRSTLPSSAGSNETSISVPFSSSTESNTSTSSTSTSNSKMVRSTLPSSAGSNETSINVPFSSSTESNTSTSSTSTSNSKTVRSTPFSSAGIIMTSLSQRNNKSASSYASSNSKCYNTADSCRKVHSTPSYLLTSSYTSEGVDYDCSLVSTKLKINDTNCVNNKHTTKSCLKTSVTTTIPTLEIKTARKSSSNTIGLHSYPTSSPNKSISSAPIIGYISSFKTIKTASPSYQTSDLTTITTITSLNNPGSTAVENTHESNDKSRKTSSNDISSKHSVIKETKDAVESSNKSHQTNTLKCSSIIIASSSHNSYESLGGTTLTLTLSKVYSPQNNDTLPFLEISEVNPSRTVLPESSKMMQYLTSTEERNKTARNTIATNIVSISTFHFEGEGNAIRMGYTQLLLMLIGIIVMNIGT",glycan array binding signal (z-score),Gal6S(b1-4)Glc6S,13
same,glycan array binding signal (z-score),Gal6S(b1-4)GlcNAc6S,12.7
same,glycan array binding signal (z-score),[1],-0.164
same,glycan array binding signal (z-score),GalNAc(b1-6)GalNAc,-0.146
same,glycan array binding signal (z-score),[2],-0.117
same,glycan array binding signal (z-score),Glc(a1-4)Glc,-0.175
same,glycan array binding signal (z-score),GlcA(b1-3)Gal,-0.114
same,glycan array binding signal (z-score),[3],-0.217
same,glycan array binding signal (z-score),GlcNAc(b1-3)Gal(b1-4)Glc,-0.256
same,glycan array binding signal (z-score),[4],0.132
same,glycan array binding signal (z-score),[5],-0.16
same,glycan array binding signal (z-score),[6],-0.203
same,glycan array binding signal (z-score),[7],-0.157
same,glycan array binding signal (z-score),[8],-0.161
same,glycan array binding signal (z-score),[9],-0.177
same,glycan array binding signal (z-score),GlcNAc(b1-6)GalNAc,-0.071
same,glycan array binding signal (z-score),[10],-0.097
same,glycan array binding signal (z-score),[11],-0.26
same,glycan array binding signal (z-score),[12],-0.291
same,glycan array binding signal (z-score),Man(a1-3)[Man(a1-6)]Man,-0.126
same,glycan array binding signal (z-score),[13],-0.162
same,glycan array binding signal (z-score),Neu5Ac(a2-3)Gal,-0.003
same,glycan array binding signal (z-score),[14],0.018
same,glycan array binding signal (z-score),[15],-0.256
same,glycan array binding signal (z-score),[16],-0.195
same,glycan array binding signal (z-score),[17],-0.236
same,glycan array binding signal (z-score),[18],-0.191
same,glycan array binding signal (z-score),[19],-0.14
same,glycan array binding signal (z-score),[20],-0.043
same,glycan array binding signal (z-score),[21],-0.209
same,glycan array binding signal (z-score),[22],-0.187
same,glycan array binding signal (z-score),[23],-0.059
same,glycan array binding signal (z-score),Neu5Ac(a2-8)Neu5Ac,-0.302
same,glycan array binding signal (z-score),[24],0.176
same,glycan array binding signal (z-score),[25],-0.128
same,glycan array binding signal (z-score),[26],-0.253
same,glycan array binding signal (z-score),[27],-0.199
same,glycan array binding signal (z-score),[28],-0.226
